# Assay results published in the supplement of paper PMC12282887.
# ± gives the standard deviation of the averaged measurements.
# Assays:
# Assay in all cases: promoter activity interaction Z-score (Lux/OD deviation from empty-vector control); higher = stronger promoter induction by the compound
# [1] = system: E. coli BW25113 acrABp lux reporter
# Method in brief: (§1)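 Every compound was given at four 1:2 dilutions, in biological duplicates, to E. coli BW25113 carrying low-copy luxCDABE promoter reporters in wild-type or single-gene deletion backgrounds. Growth in 40 µl LB Lennox in 384-well plates at 37°C was followed by OD600 and luminescence readings every 30 min for 12 h, integrated over 0–8 h for wild type and 1–9 h for deletion strains, with wells below 10% of the median growth value excluded. Scores are Z-transformed residuals of growth-normalised luminescence fitted against a control.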
# [2] = system: E. coli BW25113 micFp lux reporter
# Method in brief: as §1
# [3] = system: E. coli BW25113 ompFp lux reporter
# Method in brief: as §1
# [4] = system: E. coli BW25113 robp lux reporter
# Method in brief: as §1
# [5] = system: E. coli BW25113 soxSp lux reporter
# Method in brief: as §1
# [6] = system: E. coli BW25113 tolCp lux reporter
# Method in brief: as §1
# [7] = 9.8 µg/ml, genetic background: wild type
# [8] = 9.8 µg/ml, genetic background: ΔmarA
# [9] = 9.8 µg/ml, genetic background: Δrob
# [10] = 9.8 µg/ml, genetic background: ΔsoxS
# [11] = 19.5 µg/ml, genetic background: wild type
# [12] = 19.5 µg/ml, genetic background: ΔmarA
# [13] = 19.5 µg/ml, genetic background: Δrob
# [14] = 19.5 µg/ml, genetic background: ΔsoxS
# [15] = 39 µg/ml, genetic background: wild type
# [16] = 39 µg/ml, genetic background: ΔmarA
# [17] = 39 µg/ml, genetic background: Δrob
# [18] = 39 µg/ml, genetic background: ΔsoxS
compound,measurement,setting,value
c1ccc(-c2ccccn2)nc1 [2-2-Bipyridyl],promoter activity interaction Z-score,[1]; [7],-0.38 ± 0.11
same,promoter activity interaction Z-score,[1]; [8],-0.262 ± 0.49
same,promoter activity interaction Z-score,[1]; [9],-0.666 ± 0.24
same,promoter activity interaction Z-score,[1]; [10],-0.339 ± 0.48
same,promoter activity interaction Z-score,[1]; [11],-0.678 ± 0.23
same,promoter activity interaction Z-score,[1]; [12],0.0964 ± 1.5
same,promoter activity interaction Z-score,[1]; [13],-0.696 ± 0.048
same,promoter activity interaction Z-score,[1]; [14],-0.763 ± 0.36
same,promoter activity interaction Z-score,[1]; [15],-0.446 ± 0.45
same,promoter activity interaction Z-score,[1]; [16],1.4 ± 0.6
same,promoter activity interaction Z-score,[1]; [17],-0.276 ± 0.72
same,promoter activity interaction Z-score,[1]; [18],-0.305 ± 0.33
same,promoter activity interaction Z-score,[2]; [7],0.412 ± 0.33
same,promoter activity interaction Z-score,[2]; [8],0.243 ± 0.14
same,promoter activity interaction Z-score,[2]; [9],0.0359 ± 0.019
same,promoter activity interaction Z-score,[2]; [10],0.7191 ± 0.0054
same,promoter activity interaction Z-score,[2]; [11],1.15 ± 0.4
same,promoter activity interaction Z-score,[2]; [12],0.622 ± 0.29
same,promoter activity interaction Z-score,[2]; [13],0.498 ± 0.0061
same,promoter activity interaction Z-score,[2]; [14],3.01 ± 0.73
same,promoter activity interaction Z-score,[2]; [15],5.52 ± 0.58
same,promoter activity interaction Z-score,[2]; [16],0.943 ± 0.12
same,promoter activity interaction Z-score,[2]; [17],7.21 ± 1.5
same,promoter activity interaction Z-score,[2]; [18],9.5118 ± 0.00024
same,promoter activity interaction Z-score,[3]; [7],-0.0949 ± 0.034
same,promoter activity interaction Z-score,[3]; [8],-0.555 ± 0.58
same,promoter activity interaction Z-score,[3]; [9],-0.389 ± 0.39
same,promoter activity interaction Z-score,[3]; [10],-0.351 ± 0.17
same,promoter activity interaction Z-score,[3]; [11],-0.745 ± 0.54
same,promoter activity interaction Z-score,[3]; [12],-0.948 ± 0.58
same,promoter activity interaction Z-score,[3]; [13],-0.682 ± 0.16
same,promoter activity interaction Z-score,[3]; [14],-0.195 ± 0.78
same,promoter activity interaction Z-score,[3]; [15],-1.5 ± 0.86
same,promoter activity interaction Z-score,[3]; [16],-1.52 ± 0.45
same,promoter activity interaction Z-score,[3]; [17],-0.777 ± 0.2
same,promoter activity interaction Z-score,[3]; [18],0.325 ± 1.2
same,promoter activity interaction Z-score,[4]; [7],-0.0517 ± 0.47
same,promoter activity interaction Z-score,[4]; [8],0.352 ± 0.77
same,promoter activity interaction Z-score,[4]; [9],-0.375 ± 0.059
same,promoter activity interaction Z-score,[4]; [10],-0.326 ± 0.77
same,promoter activity interaction Z-score,[4]; [11],-0.772 ± 0.88
same,promoter activity interaction Z-score,[4]; [12],0.322 ± 0.12
same,promoter activity interaction Z-score,[4]; [13],-0.387 ± 0.49
same,promoter activity interaction Z-score,[4]; [14],-0.7 ± 0.084
same,promoter activity interaction Z-score,[4]; [15],-0.663 ± 1
same,promoter activity interaction Z-score,[4]; [16],0.193 ± 0.17
same,promoter activity interaction Z-score,[4]; [17],0.111 ± 0.013
same,promoter activity interaction Z-score,[4]; [18],1.63 ± 3.1
same,promoter activity interaction Z-score,[5]; [7],0.0863 ± 0.015
same,promoter activity interaction Z-score,[5]; [8],0.104 ± 0.016
same,promoter activity interaction Z-score,[5]; [9],-0.0121 ± 0.077
same,promoter activity interaction Z-score,[5]; [10],-0.208 ± 0.27
same,promoter activity interaction Z-score,[5]; [11],-0.706 ± 0.15
same,promoter activity interaction Z-score,[5]; [12],-0.407 ± 0.018
same,promoter activity interaction Z-score,[5]; [13],-0.63 ± 0.12
same,promoter activity interaction Z-score,[5]; [14],-0.64 ± 0.078
same,promoter activity interaction Z-score,[5]; [15],-1.84 ± 0.052
same,promoter activity interaction Z-score,[5]; [16],-1.08 ± 0.22
same,promoter activity interaction Z-score,[5]; [17],-1.495 ± 0.0068
same,promoter activity interaction Z-score,[5]; [18],-1.14 ± 0.73
same,promoter activity interaction Z-score,[6]; [7],-0.433 ± 0.08
same,promoter activity interaction Z-score,[6]; [8],-0.587 ± 0.68
same,promoter activity interaction Z-score,[6]; [9],-0.425 ± 0.56
same,promoter activity interaction Z-score,[6]; [10],0.264 ± 0.45
same,promoter activity interaction Z-score,[6]; [11],-1.32 ± 0.36
same,promoter activity interaction Z-score,[6]; [12],-0.963 ± 0.81
same,promoter activity interaction Z-score,[6]; [13],-0.8 ± 0.27
same,promoter activity interaction Z-score,[6]; [14],-0.588 ± 0.17
same,promoter activity interaction Z-score,[6]; [15],-0.831 ± 0.2
same,promoter activity interaction Z-score,[6]; [16],-1.07 ± 0.4
same,promoter activity interaction Z-score,[6]; [17],0.715 ± 0.83
same,promoter activity interaction Z-score,[6]; [18],1.8 ± 1.5
